Eight compounds from PubChem BioAssay (NCI) can be followed below.

Some test systems named below: SR leukemia; RPMI-8226 leukemia; OVCAR-8 ovarian; OVCAR-5 ovarian; OVCAR-4 ovarian; SK-OV-3 ovarian; IGROV1 ovarian; OVCAR-3 ovarian; HS 578T breast; NCI/ADR-RES ovarian; T-47D breast; BT-549 breast; MDA-MB-435 melanoma; SW-620 colon; MCF7 breast; HCT-116 colon; HCC-2998 colon; KM12 colon.
What all share (assay): NCI-60 one-dose screen, 48 h (100 = growth as untreated, 0 = no growth, -100 = all killed)
Common to all, as to details: 10 µM unless noted

The panel holds about 83,000 compounds, 20% with a hit somewhere; the sample as a whole holds those more often.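 48-hour exposure, single concentration, 96-well plates; percent growth endpoint where 0 means no net growth. Active: below 10.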 Unmarked numbers belong to inactive results. Active and inactive are the calls of the source.

On to `Cc1nc2sc(C(=O)Nc3ccccn3)c(N)c2cc1C(C)O` (centres undefined), for which the growth was 15.2% in the assay with SR leukemia; 94.5% in the assay with RPMI-8226 leukemia; 92.5% with OVCAR-8 ovarian; 77.9% in the assay with OVCAR-5 ovarian; 81% in the assay with OVCAR-4 ovarian; 65.2% in the assay with SK-OV-3 ovarian. Moreover, the growth in the assay with IGROV1 ovarian was 70.4%; with OVCAR-3 ovarian, 76.5%; in the assay on HS 578T breast, 74.7%; with NCI/ADR-RES ovarian, 74.2%; with T-47D breast, 73.1%; with BT-549 breast, 85.1%. The growth is -31.6% (active) in the assay on MDA-MB-435 melanoma; 48.8% with SW-620 colon; 29.6% with MCF7 breast; 48.1% in the assay with HCT-116 colon; 74.8% with HCC-2998 colon; 37.5% with KM12 colon.

As to `Cc1cc(N2CCN(CC(=O)Nc3ccc4c(ccn4Cc4ccccc4)c3)CC2)nc(N2CCOCC2)n1`, the growth with SR leukemia is 107%; in the assay on RPMI-8226 leukemia, 67%; in the assay with OVCAR-8 ovarian, 68.2%; in the assay on OVCAR-5 ovarian it was 97.9%; with OVCAR-4 ovarian it was 84.4%; in the assay with SK-OV-3 ovarian it was 81.9%. Besides, the growth in the assay with IGROV1 ovarian was 76.8%; with OVCAR-3 ovarian, 89.3%; in the assay with HS 578T breast it was 82.8%; in the assay on NCI/ADR-RES ovarian it was 79.4%; in the assay with T-47D breast, 59.6%; in the assay with BT-549 breast, 81.5%. The growth is 92.9% in the assay with MDA-MB-435 melanoma; 95% with SW-620 colon; 79.8% in the assay on MCF7 breast; 72.5% in the assay with HCT-116 colon; 119% in the assay on HCC-2998 colon; 91.3% with KM12 colon.

As for `O=C(O)CCCCCCCCCCN1C(=O)/C(=C2/C(=O)N(CC(=O)O)c3ccc(Br)cc32)SC1=S`, the growth is 57.6% with SR leukemia; 79.3% in the assay on RPMI-8226 leukemia; 65.9% in the assay with OVCAR-8 ovarian; 106% in the assay with OVCAR-5 ovarian; 95% in the assay with OVCAR-4 ovarian; 96.6% in the assay on SK-OV-3 ovarian. The growth is 74.3% in the assay with IGROV1 ovarian; 87.9% in the assay on OVCAR-3 ovarian; 85% with HS 578T breast; 96.7% in the assay on NCI/ADR-RES ovarian; 77.9% in the assay with T-47D breast; 105% in the assay on BT-549 breast. Besides, the growth is 102% with MDA-MB-435 melanoma; 106% in the assay with SW-620 colon; 82.9% in the assay on MCF7 breast; 87.2% in the assay on HCT-116 colon; 115% in the assay on HCC-2998 colon; 40.2% with KM12 colon.

As for `O=Nc1ccc(NC(=O)Nc2ccc([N+](=O)[O-])cc2)cc1`, the growth is 81.1% with SR leukemia; 44.1% with RPMI-8226 leukemia; 91.5% in the assay with OVCAR-8 ovarian; 122% with OVCAR-5 ovarian; 87.1% with OVCAR-4 ovarian; 102% with SK-OV-3 ovarian. Moreover, the growth with IGROV1 ovarian is 99.5%; in the assay on OVCAR-3 ovarian, 98.4%; with HS 578T breast, 91.6%; with NCI/ADR-RES ovarian it was 91.6%; in the assay on T-47D breast, 78.9%; with BT-549 breast it was 98.3%. Also, the growth in the assay on MDA-MB-435 melanoma is 96.5%; with SW-620 colon it was 97.4%; in the assay on MCF7 breast, 94%; in the assay on HCT-116 colon, 86.5%; in the assay on HCC-2998 colon, 104%; in the assay on KM12 colon, 90.7%.

Take `OC1CSSC1Cn1cnc2c(Nc3ccc(OCc4cccc(F)c4)c(Cl)c3)ncnc21` (centres undefined): the growth is -29.9% (active) in the assay with SR leukemia; -37.5% (active) with RPMI-8226 leukemia; 37.4% in the assay on OVCAR-8 ovarian; 41% in the assay with OVCAR-5 ovarian; 4.03% (active) in the assay with OVCAR-4 ovarian; -8.67% (active) with SK-OV-3 ovarian. Also, the growth with IGROV1 ovarian is 41.4%; with OVCAR-3 ovarian, -70.2% (active); with HS 578T breast, 59.2%; in the assay with NCI/ADR-RES ovarian, 1.93% (active); in the assay with T-47D breast, 19.8%; in the assay with BT-549 breast, 52.9%. The growth is -77.1% (active) in the assay on MDA-MB-435 melanoma; -20.3% (active) in the assay on SW-620 colon; -60.1% (active) with MCF7 breast; -33.1% (active) with HCT-116 colon; -81.7% (active) in the assay on HCC-2998 colon; -60.3% (active) with KM12 colon.

For the compound `CN(C)c1ccc(/C=C2\C=C(c3nc4ccccc4s3)OC2=O)cc1`, the growth is 96.7% in the assay with SR leukemia; 72% in the assay on RPMI-8226 leukemia; 100% in the assay with OVCAR-8 ovarian; 96.9% with OVCAR-5 ovarian; 81.7% in the assay with OVCAR-4 ovarian; 86.8% in the assay with SK-OV-3 ovarian. The growth in the assay on IGROV1 ovarian is 89.7%; in the assay on OVCAR-3 ovarian it was 102%; with HS 578T breast it was 92.2%; in the assay with NCI/ADR-RES ovarian, 98.8%; in the assay on T-47D breast, 78%; in the assay on BT-549 breast it was 110%. The growth with MDA-MB-435 melanoma was 100%; with SW-620 colon, 94.7%; with MCF7 breast, 70.8%; in the assay on HCT-116 colon, 100%; in the assay on HCC-2998 colon, 97.8%; in the assay with KM12 colon, 93.7%.

Regarding `COC12C=C/C(=C(/C(=O)OCc3cncnc3)C(=O)CCCCCCCCC3(OC)C=C/C(=C(/C(=O)OCc4cncnc4)C(=O)CCCCCCCC1)O3)O2`, the growth with SR leukemia was -36% (active); in the assay with RPMI-8226 leukemia, -20.1% (active); in the assay on OVCAR-8 ovarian, 9.06% (active); in the assay on OVCAR-5 ovarian, -25.6% (active); in the assay with OVCAR-4 ovarian it was -4.86% (active); with SK-OV-3 ovarian, 36.9%. Besides, the growth in the assay with IGROV1 ovarian is -59.5% (active); with OVCAR-3 ovarian, -57.8% (active); with HS 578T breast it was 26.5%; with NCI/ADR-RES ovarian, 8.14% (active); in the assay with T-47D breast it was 10.2%; in the assay on BT-549 breast, -10.2% (active). Besides, the growth with MDA-MB-435 melanoma was -49.8% (active); in the assay on SW-620 colon, 4.94% (active); with MCF7 breast, 3.84% (active); with HCT-116 colon, -63.8% (active); with HCC-2998 colon, -77.5% (active); with KM12 colon, -89.2% (active).

Take `C[N+]1=C(/C=C/c2ccccc2Cl)C(C)(C)c2ccccc21`: the growth with SR leukemia was 18.2%; with RPMI-8226 leukemia, 66.9%; in the assay with OVCAR-8 ovarian, 90.8%; with OVCAR-5 ovarian it was 100%; in the assay on OVCAR-4 ovarian, 96.1%; in the assay with SK-OV-3 ovarian, 94.3%. In addition, the growth was 90.6% in the assay on IGROV1 ovarian; 78.3% in the assay on OVCAR-3 ovarian; 102% with HS 578T breast; 101% in the assay with NCI/ADR-RES ovarian; 86.4% in the assay with T-47D breast; 109% in the assay on BT-549 breast. In addition, the growth is 100% with MDA-MB-435 melanoma; 92.4% in the assay on SW-620 colon; 94.7% in the assay on MCF7 breast; 90.8% with HCT-116 colon; 103% with HCC-2998 colon; 96.6% with KM12 colon.
